From PubChem BioAssay (NCI)
Values joined by “and” are separate entries in the source; they are usually repeats but may differ in a detail not shown here. Equal values may be shown once. Compounds without any hit were thinned out: in the full panel of roughly 83,000, 20% have a hit.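 Method: cells in 96-well plates; compound added at one concentration; 48 h incubation; percent growth measured; values under 10 scored active.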 Active and inactive are the calls of the source.

Legend:
Assay in all cases: NCI-60 one-dose screen, 48 h (100 = growth as untreated, 0 = no growth, -100 = all killed)
Details in all cases: 10 µM unless noted
[1] = system: HCT-15 colon
[2] = system: HT29 colon
[3] = system: SNB-75 CNS
[4] = system: SNB-19 CNS
[5] = system: U251 CNS
[6] = system: PC-3 prostate
[7] = system: SK-MEL-5 melanoma
[8] = system: UACC-62 melanoma
[9] = system: LOX IMVI melanoma
[10] = system: SK-MEL-28 melanoma

Compound	growth [1]	growth [2]	growth [3]	growth [4]	growth [5]	growth [6]	growth [7]	growth [8]	growth [9]	growth [10]
Nc1ccc(/C=N/Nc2ccnc3c(N)cccc23)c2cccnc12	-49.7% (active)	-22.5% (active)	-99.7% (active)	21.8% (inactive)	-63.4% (active)	15.8% (inactive)	83.1% (inactive)	89.5% (inactive)	-90.9% (active)	105% (inactive)
COc1cc2c(cc1OCCCOC1=C=C=C(c3ccc4c(c3)c3cc(-c5ccc(OCCCOc6cc7c(cc6OC)C(=O)N6CCC[C@H]6C=N7)cc5)ccc3n4S(=O)(=O)c3ccc(C)cc3)C=C1)N=C[C@@H]1CCCN1C2=O	69.4% (inactive)	37.7% (inactive)	4.32% (active)	61.6% (inactive)	-29.8% (active)	42.7% (inactive)	39% (inactive)	-14.1% (active)	-14.5% (active)	64.8% (inactive)
C[C@@H]1CC[C@@H]2[C@@H]1[C@H](OC(=O)/C=C/c1ccccc1)[C@]1(c3ccccc3)C[C@@H](NC(=O)CO)[C@@]2(C)O1	91.7% (inactive)	109% (inactive)	88% (inactive)	96.2% (inactive)	88.9% (inactive)	78.9% (inactive)	97.9% (inactive)	71.7% (inactive)	96.1% (inactive)	103% (inactive)
O=C(Cc1ccc(F)cc1)c1ccccc1	108% (inactive)	109% (inactive)	100% (inactive)	109% (inactive)	106% (inactive)	91.4% (inactive)	110% (inactive)	106% (inactive)	102% (inactive)	114% (inactive)
Clc1ccc2c(c1)N(c1ncnc3ccc(-c4cnc5[nH]ccc5c4)cc13)CC2	14.4% (inactive)	3.75% (active)	3.69% (active)	38.3% (inactive)	41.3% (inactive)	28.2% (inactive)	32.7% (inactive)	29.3% (inactive)	13.4% (inactive)	36% (inactive)
CC[C@]1(O)CC2CN(CCc3c([nH]c4ccccc34)C(C(=O)OC)(c3cc4c(cc3OC)N(C=O)[C@H]3[C@@](O)(C(=O)OC)[C@H](OC(C)=O)[C@]5(CC)[C@@H]6C[C@@H]6CN6CC[C@]43[C@@H]65)C2)C1 (stereo not given in full)	15.5% (inactive)	-21.1% (active)	10.8% (inactive)	37.5% (inactive)	6.57% (active)	17.9% (inactive)	-49.4% (active)	37.2% (inactive)	26.6% (inactive)	69.5% (inactive)
COc1cc(NC2CCCCC2O)c2nc(-c3ccc(Cl)cc3)ccc2c1 (stereo not given)	49.6% (inactive) and 62.8% (inactive)	54.2% (inactive) and 67.9% (inactive)	82% (inactive) and 103% (inactive)	83.4% (inactive) and 93.6% (inactive)	56.8% (inactive) and 68.8% (inactive)	70.1% (inactive)	96.6% (inactive) and 98.1% (inactive)	83.7% (inactive) and 94.7% (inactive)	41.4% (inactive) and 77% (inactive)	94.2% (inactive) and 96.7% (inactive)
CC/C=C\C/C=C\C[C@H](O)C/C=C1/C(=O)C=C[C@@H]1C/C=C\CCCC(=O)OC	-25.8% (active)	-25.4% (active)	53.3% (inactive)	20.2% (inactive)	-73.3% (active)	-36.6% (active)	-94.9% (active)	-56% (active)	-80.5% (active)	-38% (active)
CN1CCN(CCCN2c3ccccc3Sc3ccc(Cl)cc32)CC1	68.8% (inactive) and 80.8% (inactive)	25.2% (inactive) and 35.9% (inactive)	45.2% (inactive) and 57.4% (inactive)	89.7% (inactive) and 91.4% (inactive)	54.6% (inactive) and 68% (inactive)	56.2% (inactive) and 53.6% (inactive)	17.6% (inactive) and 62.1% (inactive)	33.1% (inactive)	54.4% (inactive) and 71.8% (inactive)	-18.1% (active) and 67.7% (inactive)
Clc1cccc(Nc2ncnc3ccc(-c4cncc(-n5cnnn5)c4)cc23)c1	70.2% (inactive)	74% (inactive)	59.9% (inactive)	79.5% (inactive)	76.1% (inactive)	42.9% (inactive)	65.8% (inactive)	85.3% (inactive)	70.3% (inactive)	97.3% (inactive)
CC1(C)C(N)=Nc2cc(OCCCN3Cc4ccc(OCCc5cn(CC(=O)N6CCC(CCN7CCCC7)CC6)nn5)cc4C3)c(OCC3CC3)cc21	97.2% (inactive)	74.2% (inactive)	93.8% (inactive)	104% (inactive)	97.7% (inactive)	84.5% (inactive)	103% (inactive)	98.6% (inactive)	100% (inactive)	108% (inactive)
COC(=O)c1nc(-c2ccccc2)oc1S(=O)(=O)N(C)CCO	42.5% (inactive)	35.7% (inactive)	95.5% (inactive)	92.3% (inactive)	82.7% (inactive)	63.2% (inactive)	96% (inactive)	77.2% (inactive)	71.6% (inactive)	69.8% (inactive)
COc1cc2ncnc(Nc3ccc(F)c(Cl)c3)c2cc1OCC(=O)N1CCCCC1	86.1% (inactive)	77.1% (inactive)	87.7% (inactive)	91.8% (inactive)	96.9% (inactive)	84.6% (inactive)	90.4% (inactive)	91.7% (inactive)	87.4% (inactive)	99.2% (inactive)
Clc1ccc2c(NCCN3CCN(c4ccnc(N5CCCC5)n4)CC3)ccnc2c1	0.29% (active)	6.82% (active)	90.7% (inactive)	53.7% (inactive)	6.81% (active)	58.6% (inactive)	-16.8% (active)	-29.5% (active)	-70.1% (active)	-17.6% (active)
COc1ccc(-c2cc(-c3cccc(Cl)c3)c(C#N)c(=O)[nH]2)c(OC)c1	97.7% (inactive)	118% (inactive)	72.7% (inactive)	94.2% (inactive)	96.4% (inactive)	92.3% (inactive)	94.2% (inactive)	90.7% (inactive)	101% (inactive)	92.2% (inactive)
Nc1nc(CSc2n[nH]c(N)n2)nc(Nc2ccccc2)n1	94.2% (inactive)	106% (inactive)	82.2% (inactive)	101% (inactive)	99.9% (inactive)	101% (inactive)	101% (inactive)	91.9% (inactive)	98.3% (inactive)	100% (inactive)
NC(N)=NC(N)=NCCCc1ccco1	106% (inactive)	94.4% (inactive)	111% (inactive)	103% (inactive)	101% (inactive)	103% (inactive)	101% (inactive)	113% (inactive)	97.1% (inactive)	98.8% (inactive)
COC1=CC(c2ccc[nH]2)=N/C1=C\c1[nH]c(C)c(C(=O)Oc2ccccc2)c1C	-35.1% (active)	-15.7% (active)	-16.6% (active)	20.9% (inactive)	-16.5% (active)	17.6% (inactive)	-99.9% (active)	-62.8% (active)	-86.1% (active)	-77.9% (active)
O=C1CCc2c(sc3[nH]c(=S)n(Cc4ccc(Cl)cc4)c(=O)c23)C1	-13.5% (active)	14.5% (inactive)	3.19% (active)	19.8% (inactive)	5.03% (active)	3.57% (active)	-81.1% (active)	0.777% (active)	2.41% (active)	19.6% (inactive)
C=C(CN1CC=CCC1)[C@@H]1CC[C@]2(COC(C)=O)CC[C@]3(C)[C@H](CC[C@@H]4[C@@]5(C)CC[C@H](O)C(C)(C)[C@@H]5CC[C@]43C)[C@@H]12	101% (inactive)	79.7% (inactive)	98.9% (inactive)	97.1% (inactive)	92.8% (inactive)	79.6% (inactive)	99.3% (inactive)	92.3% (inactive)	100% (inactive)	105% (inactive)
COc1c(O)c(O)cc2c3c(oc12)CC(c1ccc2c(c1)OCO2)CC3=O (stereo not given)	42.1% (inactive)	93.4% (inactive)	84.5% (inactive)	77.8% (inactive)	76.2% (inactive)	76.1% (inactive)	31.4% (inactive)	4.1% (active)	25.3% (inactive)	47% (inactive)
CCN(CC)CCOc1ccccc1C	107% (inactive)	101% (inactive)	98.6% (inactive)	104% (inactive)	108% (inactive)	97.3% (inactive)	102% (inactive)	101% (inactive)	104% (inactive)	98.3% (inactive)
Cc1ccc(-c2nc3nc(-c4ccc(Br)cc4)nc(N4CCCNCC4)c3o2)cc1	-84.5% (active)	-85.3% (active)	96.2% (inactive)	-47.3% (active)	-76.6% (active)	-52% (active)	92.6% (inactive)	101% (inactive)	-85.1% (active)	103% (inactive)
C=C(CNCCO)[C@@H]1CC[C@]2(CO)CC[C@]3(C)[C@H](CC[C@@H]4[C@@]5(C)CCC(NCCc6ccc(O)cc6)C(C)(C)[C@@H]5CC[C@]43C)[C@@H]12 (stereo not given in full)	-88.4% (active)	-68.7% (active)	-97.8% (active)	-72.9% (active)	-92.7% (active)	-43.4% (active)	-95.3% (active)	-81.5% (active)	-89.8% (active)	-94.1% (active)
